Pf growth 96h = P. falciparum growth inhibition at 96 hours. P. falciparum luciferase reporter growth, 96 h. Potency, µM (doses to about 28.7 µM), usual class: inhibitors. 6.9% of 320,000 active. AID 504834
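Erythrocytes infected with luciferase-expressing P. falciparum were dispensed at 2% hematocrit and 0.05% parasitemia (final), then incubated with compounds 96 hours at 37 C in 5% CO2. Luminescence after detection reagent addition reported growth.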
Pf growth 48h = P. falciparum growth inhibition at 48 hours (one generation). Potency, µM (highest dose often 28.7 µM), most hits filed as inhibitors. 5.9% of 310,000 active. P. falciparum luciferase growth in erythrocytes, 48 h
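Read-out is firefly luciferase luminescence from an integrated reporter in P. falciparum, so falling signal marks reduced parasite growth. Infected erythrocytes were at 2% hematocrit and 0.1% parasitemia (final) in Albumax-supplemented RPMI 1640.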
Shiga inhibitor = Shiga toxin inhibition | Vero cells, Shiga toxin protein synthesis inhibition reporter | inhibition, % at 38.7 µM | 9.2% of 290,000 active; in the data active = inhibition mostly above about 28%, no sharp cut-off; inactive = mostly below about 43%
CHX counter = counter-screen hit for Shiga toxin inhibitors, cycloheximide; AID 2314; max response, %; 12% of 300,000 active; cell reporter, cycloheximide protein synthesis inhibition counterscreen; in the data active = max response mostly above about 13%, no sharp cut-off; inactive = mostly below about 14%; also: read at 38.3 µM for the half of the compounds with a filed dose
Of the large screens only hits and unclear results are named; the others gave an inactive call. Sampled rows, rich in hits. Any-hit rate of the full collection: about 21%. Unless noted, calls follow the shape of the dose curve; as a rule, active = well fitted inhibition curve with a large enough effect; inconclusive = small, poorly fitted or top-dose-only effect, or another doubt; inactive = no such curve, though single readings can be large or run the other way.

COc1cccc2c(N/N=C/c3ccc(O)c(O)c3)cc(C)nc12	Shiga inhibitor 53, CHX counter 22
CC1(C)Cc2c(C#N)c(OCC(=O)c3ccc(Cl)cc3)nc(-c3ccco3)c2CO1	Pf growth 96h inconclusive, Pf growth 48h inconclusive
O=C(Nc1nc2ccccc2[nH]1)C1CCCC1	Shiga inhibitor 81.2, CHX counter 60.5
Cc1c(C(=O)Nc2cccc([N+](=O)[O-])c2)csc1-c1ccccc1	Shiga inhibitor 83, CHX counter 46
CCOC(=O)[C@@H]1[C@H]2COc3cc(OC)ccc3[C@@H]2N2C(=O)N(c3ccc(OC)cc3)C(=O)[C@]12C	none
COC(=O)C1=C(C(=O)OC)[C@@H]2N(Cc3ccccc3)c3ccccc3[C@@]23C[C@@H](C(=O)OC)N(C(=O)CC(C)C)C3=N1	Pf growth 96h 4.65µM, Pf growth 48h 4.15µM
COCCNC(=O)c1ccc(Cl)c(S(=O)(=O)Nc2cccc(C)c2C)c1	none
Cc1nc2cc(NC(=O)Nc3cccc4ccccc34)ccc2n1C	none
CN(C)c1cccc(C(=O)OCC(=O)NCc2ccco2)c1	CHX counter 19
O=C(C[n+]1ccccc1)Nc1ccccc1[N+](=O)[O-]	none
Nc1cc(Cl)ccc1N1CCCCCC1	Pf growth 48h 2.62µM
Cc1ccc(S(=O)(=O)N2CCCC2CNC(=O)C(=O)Nc2ccc(F)cc2F)cc1 (stereo not drawn)	Pf growth 96h inconclusive (no result: Shiga inhibitor, CHX counter)
COc1cc(NC(=O)C2=C(N3CCOCC3)/C(=C/c3ccc(Cl)cc3)CC2)cc(OC)c1OC	none
O=C1CC(NS(=O)(=O)c2cccnc2)CN1c1cccc(F)c1 (stereo not drawn)	none (no result: Shiga inhibitor, CHX counter)
Cc1cc(NC(=O)c2ccc3c(c2)C(=O)N(C)C3=O)no1	Pf growth 96h 2.9µM (no result: Pf growth 48h)
Cc1cccn2c(=O)nc(SCC(=O)NCc3ccc(F)cc3)nc12	none (no result: Shiga inhibitor, CHX counter)
COc1ccccc1N1CCN(C(c2ccccc2)c2nnnn2CCc2ccccc2)CC1 (stereo not drawn)	Pf growth 48h 10µM
CCCCCCCCN=C(N)c1ccc(C(=O)OCC2CCCCC2)cc1	none (no result: Pf growth 96h, Pf growth 48h)
COc1ccccc1CCNC(=O)CCSc1nc(-c2ccco2)cc(C(F)(F)F)n1	Pf growth 48h 8.28µM
COc1ccc(NC(=O)CSc2nc(N)c3cc4c(nc3n2)CCCC4)c(OC)c1	Pf growth 96h inconclusive
CC1CCCCC12NC(=O)N(CC(=O)N1CCN(c3ncccn3)CC1)C2=O (stereo not drawn)	none (no result: Shiga inhibitor, CHX counter)
CSc1nc2cc(C)nn2c(-c2ccccc2)c1C#N	none
CCc1cc(C(=O)N/N=C/c2ccc(O)cc2O)c2ccccc2n1	Pf growth 48h inconclusive
COCCN(C(=O)c1cccc(-n2cnnn2)c1)c1c(N)n(CC(C)C)c(=O)[nH]c1=O	none (no result: Shiga inhibitor, CHX counter)
CCN=C1NN=C(c2ccc(C)cc2)CS1	Shiga inhibitor 105.9, CHX counter 38.0
COCCNC(C)C(=O)Nc1ccc(Br)cc1 (stereo not drawn)	Pf growth 96h inconclusive
CC(C)c1nc2sc3c(=O)n(N)cnc3c2c2c1COC(C)(C)C2	none
O=C(Nc1cccc([N+](=O)[O-])c1)c1ccc2c(c1)C(=O)N(c1ccccn1)C2=O	none
CC(=O)c1sc(Nc2cccc(C)c2)nc1C	Shiga inhibitor 91.1, CHX counter 46.1
O=C(CSc1nc(Nc2ccccc2)nc(N2CCOCC2)n1)Nc1ccc([N+](=O)[O-])cc1	Pf growth 48h 11.7µM (no result: Pf growth 96h)
Cc1cc(C)n(-c2ccc(C(=O)Nc3cccnc3Cl)cc2)n1	none
Cc1ccc(C(=O)NC(=S)Nc2cccnc2Cl)cc1	Shiga inhibitor 91, CHX counter 47
O=C(Nc1ccc2c(c1)CCC2)C1CCN(c2c3c(nc4ncnn24)CCC3)CC1	Pf growth 48h 11.7µM
COc1ccc(S(=O)(=O)Cc2ccc(C(=O)N3CCN(c4cc(C)ccc4C)CC3)o2)cc1	Pf growth 96h 4.7µM, CHX counter 14
Cc1cc(=O)nc2c3ccccc3n(C(C)C(=O)Nc3cc(F)ccc3F)n12 (stereo not drawn)	Pf growth 96h 10µM, Pf growth 48h inconclusive
Nc1[nH]n(-c2ccccc2)c(=O)c1N=Nc1ccccc1	Shiga inhibitor 61, CHX counter 61
CN1CCN(C(=O)CCN2C(=O)/C(=C\c3ccccc3F)SC2=S)CC1	Pf growth 96h 11.7µM, Pf growth 48h inconclusive
O=C(Cn1c(=O)n2ncnc2c2c3c(sc21)CCCC3)c1ccccc1	Pf growth 48h 12µM (no result: Pf growth 96h)
O=C(CCC1CCCN(C(=O)c2cccnc2)C1)NCc1ccccc1F (stereo not drawn)	CHX counter 17
Cc1ccc(SCc2cc(=O)n3ccsc3n2)c(C)c1	CHX counter 21.3
CNc1sc(C(=O)c2ccccc2F)c(N)c1-c1nc2ccccc2s1	Pf growth 96h inconclusive, Shiga inhibitor 63.6, CHX counter 19.4 (no result: Pf growth 48h)
CCOC(=O)c1c(CSc2ccc(CC)cc2)oc2ccc(O)c(CN(C)C)c12	Pf growth 48h 2.3µM
CCCC12C(=O)C(C)(C(c3ccccc3)=C1c1ccccc1)C1C(=O)N(c3ccc(C)cc3)C(=O)C12 (stereo not drawn)	Pf growth 96h 3.29µM, Pf growth 48h 2.62µM
Cn1c(CNC(=O)CNC(=O)c2ccc(C(C)(C)C)cc2)cc(=O)n(C)c1=O	none
CCN1C(=O)C(CC(=O)Nc2ccc(OC)cc2)N(Cc2ccc(OC)c(OC)c2)C1=S (stereo not drawn)	Pf growth 96h inconclusive, Pf growth 48h 10µM
O=C(O)c1ccc(Nc2nc3c(s2)CCCC3)cc1	none
Cc1ccc(NC(=O)c2c([N+](=O)[O-])cnn2C)cc1C	none (no result: Shiga inhibitor)
COc1ccc(OC)c(C2=NOC(C(=O)NCCN3CCOCC3)C2)c1 (stereo not drawn)	none
Cc1ccc(-n2cc(C(=O)c3ccc(F)cc3)nn2)cc1Cl	Shiga inhibitor 74.9, CHX counter 36.5
CCOc1cc(/C=C2\CN(C)C/C(=C\c3ccc(O)c(OCC)c3)C2=O)ccc1O	Pf growth 96h inconclusive, CHX counter 27
O=S(=O)(c1ccc(S(=O)(=O)N2CCCC2)cc1)N1CCCCC1	none
CN(C)S(=O)(=O)c1ccc(/C(O)=C2/C(=O)C(=O)N(Cc3cccnc3)C2c2ccco2)cc1 (stereo not drawn)	Pf growth 96h 8.3µM
CCOc1ccc(-n2nnnc2SCC(=O)N2CCOCC2)cc1	none
COC(=O)c1ccc(COc2ccc(CNCc3ccc(Cl)cc3)cc2)cc1	Shiga inhibitor 43, CHX counter 34
COc1cc(NC(=O)CCn2c(=S)oc3ccccc32)cc(OC)c1OC	Pf growth 48h inconclusive
CCC(=O)N(CCCN(C)C)c1nc(-c2cc(OC)ccc2OC)cs1	Pf growth 96h inconclusive
COC(=O)CNC(=O)c1cc(-c2ccncc2)nc2ccc(C)cc12	none
O=C(Nc1ccccc1)N1CCSc2ccccc21	none
Cc1ccc(S(=O)(=O)N2CCN(C(=S)NCC3CCCO3)CC2)cc1 (stereo not drawn)	Pf growth 96h 3.3µM, Pf growth 48h 3.7µM (no result: Shiga inhibitor, CHX counter)
CCC(=O)N1CCc2cc(Br)cc(S(=O)(=O)N3CCC(C(=O)NCCCOC(C)C)CC3)c21	Pf growth 96h inconclusive, Pf growth 48h 2.9µM
COc1ccc(/C=C/C(=O)Nc2ccc3nc4n(c(=O)c3c2)CCCC4)cc1	Pf growth 48h inconclusive
